# Reference: ChEMBL document CHEMBL1961873, “Compounds: GSK PKIS; Assays: Nanosyn kinase panel” (2012)
# Experiments:
# [1] = biological target: T1, 3-phosphoinositide-dependent protein kinase 1 (Homo sapiens) (UniProt O15530); conditions: at 0.1 µM;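 also: values are mean inhibition of PDK1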
# T1 sequence (whole entry): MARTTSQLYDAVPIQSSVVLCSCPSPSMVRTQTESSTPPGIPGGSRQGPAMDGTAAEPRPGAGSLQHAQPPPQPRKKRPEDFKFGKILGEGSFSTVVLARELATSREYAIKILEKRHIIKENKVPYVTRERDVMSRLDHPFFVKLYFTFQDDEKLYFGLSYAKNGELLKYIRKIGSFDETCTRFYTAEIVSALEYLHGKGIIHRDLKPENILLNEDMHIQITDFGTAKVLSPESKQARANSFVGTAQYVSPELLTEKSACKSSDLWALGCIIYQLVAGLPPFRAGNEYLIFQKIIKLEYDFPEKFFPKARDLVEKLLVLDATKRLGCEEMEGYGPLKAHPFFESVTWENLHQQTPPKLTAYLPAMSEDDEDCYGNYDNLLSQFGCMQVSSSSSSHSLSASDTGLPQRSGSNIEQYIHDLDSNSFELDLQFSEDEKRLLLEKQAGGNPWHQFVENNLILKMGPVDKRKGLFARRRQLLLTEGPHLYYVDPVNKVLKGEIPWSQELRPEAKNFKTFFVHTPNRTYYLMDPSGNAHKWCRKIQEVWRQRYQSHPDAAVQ
# [2] = biological target: cAMP-dependent protein kinase catalytic subunit alpha (Homo sapiens) (UniProt P17612); conditions: at 0.1 µM
# [3] = biological target: cAMP-dependent protein kinase catalytic subunit alpha (Homo sapiens) (UniProt P17612); conditions: at 1 µM
# [4] = biological target: Protein kinase C alpha type (Homo sapiens) (UniProt P17252); conditions: at 0.1 µM
# [5] = biological target: Protein kinase C alpha type (Homo sapiens) (UniProt P17252); conditions: at 1 µM
# [6] = biological target: Protein kinase C beta type (Homo sapiens) (UniProt P05771); conditions: at 0.1 µM
# Protein kinase C beta type (Homo sapiens), sequence (P05771 2-671 limits assumed): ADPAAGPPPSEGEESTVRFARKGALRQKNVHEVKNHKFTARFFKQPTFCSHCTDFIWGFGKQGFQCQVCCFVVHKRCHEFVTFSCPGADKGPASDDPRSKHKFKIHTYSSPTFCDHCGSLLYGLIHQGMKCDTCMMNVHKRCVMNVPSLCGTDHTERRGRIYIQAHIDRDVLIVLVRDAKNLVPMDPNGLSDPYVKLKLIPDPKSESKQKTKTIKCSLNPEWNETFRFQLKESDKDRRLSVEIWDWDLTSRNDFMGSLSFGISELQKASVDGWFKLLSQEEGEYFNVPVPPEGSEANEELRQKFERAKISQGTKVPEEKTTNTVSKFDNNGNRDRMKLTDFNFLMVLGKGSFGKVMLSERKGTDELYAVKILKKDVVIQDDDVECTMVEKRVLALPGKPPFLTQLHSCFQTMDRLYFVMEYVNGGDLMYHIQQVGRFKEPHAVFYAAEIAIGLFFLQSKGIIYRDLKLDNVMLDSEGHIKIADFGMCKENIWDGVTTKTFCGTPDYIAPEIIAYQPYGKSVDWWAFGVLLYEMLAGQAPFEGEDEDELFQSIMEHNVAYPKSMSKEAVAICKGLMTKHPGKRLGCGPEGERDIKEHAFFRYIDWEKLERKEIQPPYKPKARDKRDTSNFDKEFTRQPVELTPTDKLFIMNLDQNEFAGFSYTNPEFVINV
# [7] = biological target: Protein kinase C beta type (Homo sapiens) (UniProt P05771); conditions: at 1 µM
# [8] = biological target: Protein kinase C eta type (Homo sapiens) (UniProt P24723); conditions: at 0.1 µM
# Protein kinase C eta type (Homo sapiens), sequence (P24723 whole entry): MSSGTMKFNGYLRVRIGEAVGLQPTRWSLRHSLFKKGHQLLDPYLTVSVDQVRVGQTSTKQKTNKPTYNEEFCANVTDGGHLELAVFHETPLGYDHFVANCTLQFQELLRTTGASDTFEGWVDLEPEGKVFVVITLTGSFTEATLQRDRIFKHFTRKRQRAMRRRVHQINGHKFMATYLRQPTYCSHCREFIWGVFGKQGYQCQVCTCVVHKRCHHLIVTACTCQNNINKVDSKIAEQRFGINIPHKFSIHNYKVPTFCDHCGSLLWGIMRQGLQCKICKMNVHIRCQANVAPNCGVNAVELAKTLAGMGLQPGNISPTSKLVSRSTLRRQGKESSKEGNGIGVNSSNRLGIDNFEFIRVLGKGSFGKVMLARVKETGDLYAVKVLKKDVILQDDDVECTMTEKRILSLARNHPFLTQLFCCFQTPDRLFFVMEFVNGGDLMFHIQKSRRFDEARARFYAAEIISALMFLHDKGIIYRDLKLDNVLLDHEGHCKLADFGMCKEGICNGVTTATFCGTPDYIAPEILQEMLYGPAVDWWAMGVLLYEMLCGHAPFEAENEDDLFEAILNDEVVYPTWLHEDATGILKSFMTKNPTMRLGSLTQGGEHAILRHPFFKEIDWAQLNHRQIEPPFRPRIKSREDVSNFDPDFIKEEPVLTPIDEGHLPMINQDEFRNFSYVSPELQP
# [9] = biological target: Protein kinase C eta type (Homo sapiens) (UniProt P24723); conditions: at 1 µM
# [10] = biological target: Protein kinase C gamma type (Homo sapiens) (UniProt P05129); conditions: at 0.1 µM
# [11] = biological target: Protein kinase C gamma type (Homo sapiens) (UniProt P05129); conditions: at 1 µM
# [12] = biological target: T2, Protein kinase C iota type (Homo sapiens) (UniProt P41743); conditions: at 0.1 µM
# T2 sequence (whole entry): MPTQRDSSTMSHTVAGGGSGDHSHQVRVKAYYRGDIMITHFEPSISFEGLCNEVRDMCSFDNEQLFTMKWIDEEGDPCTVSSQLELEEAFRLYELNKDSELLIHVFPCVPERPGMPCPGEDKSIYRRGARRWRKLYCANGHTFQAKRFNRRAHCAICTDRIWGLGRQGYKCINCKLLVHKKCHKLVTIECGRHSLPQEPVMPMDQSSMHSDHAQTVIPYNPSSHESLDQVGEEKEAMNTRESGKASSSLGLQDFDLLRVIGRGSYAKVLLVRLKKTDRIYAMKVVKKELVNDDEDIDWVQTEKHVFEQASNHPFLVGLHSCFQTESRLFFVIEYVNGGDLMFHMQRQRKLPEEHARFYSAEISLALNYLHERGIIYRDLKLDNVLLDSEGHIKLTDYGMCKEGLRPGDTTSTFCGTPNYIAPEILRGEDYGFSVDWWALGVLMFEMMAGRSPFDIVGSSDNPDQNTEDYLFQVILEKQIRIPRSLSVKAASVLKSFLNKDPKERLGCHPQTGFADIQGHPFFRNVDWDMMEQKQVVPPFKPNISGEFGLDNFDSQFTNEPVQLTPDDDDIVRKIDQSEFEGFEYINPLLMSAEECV
# [13] = biological target: T2, Protein kinase C iota type (Homo sapiens); conditions: at 1 µM
# [14] = biological target: Protein kinase C theta type (Homo sapiens) (UniProt Q04759); conditions: at 0.1 µM
# Protein kinase C theta type (Homo sapiens), sequence (Q04759 whole entry, looked up): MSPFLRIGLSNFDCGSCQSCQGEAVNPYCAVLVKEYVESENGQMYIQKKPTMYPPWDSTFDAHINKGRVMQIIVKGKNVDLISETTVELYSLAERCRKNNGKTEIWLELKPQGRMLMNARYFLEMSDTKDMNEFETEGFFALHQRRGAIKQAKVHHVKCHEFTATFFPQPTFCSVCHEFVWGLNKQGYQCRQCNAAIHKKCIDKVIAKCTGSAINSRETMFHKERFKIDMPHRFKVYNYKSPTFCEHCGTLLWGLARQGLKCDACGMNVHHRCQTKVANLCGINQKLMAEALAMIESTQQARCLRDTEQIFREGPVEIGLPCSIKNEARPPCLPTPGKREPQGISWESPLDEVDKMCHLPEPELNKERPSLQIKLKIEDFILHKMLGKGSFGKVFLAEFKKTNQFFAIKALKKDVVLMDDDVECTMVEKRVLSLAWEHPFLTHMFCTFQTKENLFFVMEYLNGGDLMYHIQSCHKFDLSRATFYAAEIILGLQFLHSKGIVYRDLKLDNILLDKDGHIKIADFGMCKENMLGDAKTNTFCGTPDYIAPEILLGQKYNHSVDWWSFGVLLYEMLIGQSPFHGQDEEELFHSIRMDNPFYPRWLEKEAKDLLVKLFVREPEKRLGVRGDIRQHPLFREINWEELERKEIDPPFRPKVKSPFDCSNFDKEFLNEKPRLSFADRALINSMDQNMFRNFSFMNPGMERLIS
# [15] = biological target: Protein kinase C theta type (Homo sapiens) (UniProt Q04759); conditions: at 1 µM
# [16] = biological target: Protein kinase C beta type (Homo sapiens) (UniProt P05771); conditions: at 0.1 µM; remark: listed apart in the source
# [17] = biological target: Protein kinase C beta type (Homo sapiens) (UniProt P05771); conditions: at 1 µM; remark: listed apart in the source
# [18] = biological target: T3, Serine/threonine-protein kinase D1 (Homo sapiens) (UniProt Q15139); conditions: at 0.1 µM
# T3 sequence (whole entry): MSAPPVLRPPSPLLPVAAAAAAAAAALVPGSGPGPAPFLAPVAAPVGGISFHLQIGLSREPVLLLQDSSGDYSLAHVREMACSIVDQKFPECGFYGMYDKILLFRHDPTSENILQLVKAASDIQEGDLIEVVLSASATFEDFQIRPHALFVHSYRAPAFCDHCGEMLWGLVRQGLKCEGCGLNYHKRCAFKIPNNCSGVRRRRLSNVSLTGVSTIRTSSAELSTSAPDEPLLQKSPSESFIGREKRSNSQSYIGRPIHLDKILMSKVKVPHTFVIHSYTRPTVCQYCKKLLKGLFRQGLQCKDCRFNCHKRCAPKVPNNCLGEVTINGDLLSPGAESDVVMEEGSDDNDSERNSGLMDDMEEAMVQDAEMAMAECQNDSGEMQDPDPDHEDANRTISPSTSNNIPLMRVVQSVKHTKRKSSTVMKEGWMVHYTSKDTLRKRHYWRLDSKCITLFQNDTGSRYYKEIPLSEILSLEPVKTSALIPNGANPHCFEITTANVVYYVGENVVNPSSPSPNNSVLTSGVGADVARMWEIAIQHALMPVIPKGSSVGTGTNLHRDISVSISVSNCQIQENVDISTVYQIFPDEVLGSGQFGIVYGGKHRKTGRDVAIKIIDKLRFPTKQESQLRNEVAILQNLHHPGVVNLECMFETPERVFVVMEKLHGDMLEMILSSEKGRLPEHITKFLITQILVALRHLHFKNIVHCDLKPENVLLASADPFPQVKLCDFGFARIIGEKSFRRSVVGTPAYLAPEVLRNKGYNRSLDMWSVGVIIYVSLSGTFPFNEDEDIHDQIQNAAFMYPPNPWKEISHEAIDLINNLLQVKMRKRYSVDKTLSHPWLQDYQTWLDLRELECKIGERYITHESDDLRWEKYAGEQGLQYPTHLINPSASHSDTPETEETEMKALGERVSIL
# [19] = biological target: T3, Serine/threonine-protein kinase D1 (Homo sapiens); conditions: at 1 µM
# [20] = biological target: T4, Serine/threonine-protein kinase D2 (Homo sapiens) (UniProt Q9BZL6); conditions: at 0.1 µM;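 also: reported percent inhibition values are means, part of the GSK PKIS kinase panel screen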
# T4 sequence (whole entry): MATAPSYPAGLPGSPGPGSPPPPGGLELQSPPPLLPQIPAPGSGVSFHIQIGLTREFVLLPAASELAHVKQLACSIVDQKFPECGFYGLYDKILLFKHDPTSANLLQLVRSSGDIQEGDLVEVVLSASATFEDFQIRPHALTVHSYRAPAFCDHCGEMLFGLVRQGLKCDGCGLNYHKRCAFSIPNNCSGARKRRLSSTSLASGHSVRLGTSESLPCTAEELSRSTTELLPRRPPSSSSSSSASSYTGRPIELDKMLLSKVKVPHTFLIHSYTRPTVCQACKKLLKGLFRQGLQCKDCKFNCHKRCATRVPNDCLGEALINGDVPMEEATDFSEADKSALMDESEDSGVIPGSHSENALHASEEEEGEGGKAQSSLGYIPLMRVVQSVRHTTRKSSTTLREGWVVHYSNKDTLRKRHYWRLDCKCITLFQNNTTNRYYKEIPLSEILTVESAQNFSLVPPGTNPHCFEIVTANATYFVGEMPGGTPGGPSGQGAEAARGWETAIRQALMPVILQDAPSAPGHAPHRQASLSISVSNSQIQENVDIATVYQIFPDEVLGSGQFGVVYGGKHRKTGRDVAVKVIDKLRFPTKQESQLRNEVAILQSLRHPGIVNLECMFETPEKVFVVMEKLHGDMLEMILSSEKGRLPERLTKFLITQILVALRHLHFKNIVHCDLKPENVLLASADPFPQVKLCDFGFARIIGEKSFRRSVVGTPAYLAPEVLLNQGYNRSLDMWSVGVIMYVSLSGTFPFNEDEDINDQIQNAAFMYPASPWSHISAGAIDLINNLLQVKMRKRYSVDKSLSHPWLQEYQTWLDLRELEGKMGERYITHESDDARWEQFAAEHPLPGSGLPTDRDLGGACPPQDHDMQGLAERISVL
SMILES,inhibition [1],inhibition [2],inhibition [3],inhibition [4],inhibition [5],inhibition [6],inhibition [7],inhibition [8],inhibition [9],inhibition [10],inhibition [11],inhibition [12],inhibition [13],inhibition [14],inhibition [15],inhibition [16],inhibition [17],inhibition [18],inhibition [19],inhibition [20]
COc1cc(C)c(NC(=O)CN(C)C)cc1Nc1nc(Nc2cccc(F)c2C(N)=O)c2cc[nH]c2n1,2.96%,1.08%,-0.43%,1.34%,5.42%,-0.18%,-0.1%,1.08%,1.46%,3.92%,8.9%,-0.31%,1.29%,0.13%,0.13%,0.38%,0.55%,2.21%,18.1%,3.43%
Cc1nn(C)c2cc(N(C)c3ccnc(Nc4cccc(S(N)(=O)=O)c4)n3)ccc12,1.33%,2.03%,6.18%,1%,6.39%,1.44%,6%,4.55%,2.34%,4.1%,10.3%,2.3%,3.87%,1.21%,2.49%,2.72%,6.99%,2.29%,4.44%,3.66%
CS(=O)(=O)CCN(CC#N)Cc1ccc(-c2ccc3ncnc(Nc4ccc(OCc5cccc(F)c5)c(Cl)c4)c3c2)o1,0.12%,-3.08%,-3.11%,-3.93%,-3.34%,-0.34%,-1.95%,2.38%,1.49%,-0.22%,-0.45%,1.19%,0.81%,0.98%,0.92%,0.59%,0.66%,-2.21%,-3.04%,-2.89%
CC1=C(C(=O)Nc2ccc3[nH]ncc3c2)C(c2ccc(F)cc2)NC(=O)N1 (stereo not given),0.63%,3.81%,30.4%,0.69%,0.39%,-0.65%,1.36%,3.55%,10.8%,0.38%,2.9%,1.83%,1.22%,1.63%,3.15%,1.62%,1.76%,3.15%,8.16%,3.76%
Nc1nc(-c2ccccn2)c(-c2ccc3ncccc3n2)s1,1.75%,1.32%,1.89%,1.07%,1.65%,0.07%,1.26%,5.03%,2.77%,1.52%,4.9%,2.73%,1.17%,2.24%,3.34%,-0.19%,0.88%,2.38%,4.64%,2.92%
COc1cc2ncn(-c3cc(O[C@@H](C)c4ccccc4Cl)c(C(N)=O)s3)c2cc1OC,0.82%,4.37%,4.38%,1.75%,3.87%,3.42%,4.55%,5.28%,3.1%,3.01%,1.93%,3.86%,4.88%,2.16%,3.24%,1.99%,5.36%,5.25%,6.69%,4.18%
Nc1ncnc2occ(-c3ccc(NC(=O)Nc4cccc(C(F)(F)F)c4)cc3)c12,-1.02%,2.38%,4.85%,0.88%,1.68%,0.7%,12.6%,0.55%,6.96%,-0.58%,2.18%,3.47%,3.34%,2.55%,2.66%,1.71%,2.2%,5.29%,7.85%,5.02%
CS(=O)(=O)Nc1ccc(N/C=C2\C(=O)Nc3ccccc32)cc1,2.23%,-2%,0.29%,-0.53%,0.61%,-0.94%,-1.13%,-0.7%,-4.5%,-3.28%,0.03%,-1.38%,-0.98%,-1.09%,-0.74%,-1.02%,-0.85%,-2.24%,3.18%,-0.04%
CCCN1CCC=C(c2ccc(Nc3nc(Nc4ccccc4C(N)=O)c4cc[nH]c4n3)c(C)c2)C1,-0.1%,2.92%,2.79%,0.33%,6.13%,-0.14%,-0.64%,5.56%,4.73%,3.41%,9.77%,0.1%,1.27%,2.34%,3.28%,1.44%,3.5%,33.8%,71.3%,25.1%
COc1ccc(-c2nn3ncccc3c2-c2ccnc(Nc3ccc(Cl)c(C(F)(F)F)c3)n2)cc1,0.17%,1.59%,1.26%,0.22%,-0.2%,0.17%,3.13%,2.79%,2.3%,1.74%,-0.57%,0.28%,-1.6%,1.56%,2.55%,0.91%,0.81%,2.22%,3.95%,2.47%
COc1cc(C=NNc2ncnc3c2cnn3-c2ccccc2)ccc1O,3.92%,1.37%,1.88%,0.49%,3.62%,1.19%,4.02%,3.68%,0.52%,1.8%,12.4%,1.32%,5.26%,0.44%,0.62%,1.72%,5.98%,1.65%,3.18%,1.16%
COc1cc2c(cc1Nc1nc(N3CCc4ccccc43)c3cc[nH]c3n1)N(C(=O)CN(C)C)CC2,1.89%,1.41%,0.85%,0.7%,1.9%,1.5%,0.59%,3.35%,-0.3%,1.53%,5.19%,1.44%,3.35%,1.03%,-0.74%,1.14%,1.29%,1.69%,3.76%,1.71%
CCCN1CCC(Oc2cc(Nc3nc(Nc4cccc(F)c4C(N)=O)c4cc[nH]c4n3)c(OC)cc2Cl)CC1,1.74%,9.14%,9.18%,0.7%,11.2%,0.29%,1.21%,2.42%,1.59%,2.93%,14.8%,1.04%,1.06%,1.35%,7.05%,1.2%,4.52%,0.11%,7.94%,-0.33%
